Data on 40 compounds can be found in PubChem BioAssay (NCATS).

Values without a mark were called inactive. The rule behind the calls is not given here.
Potency is the fitted concentration of half-maximal effect.

This test has as its system HIV-1 nucleocapsid protein NCp7 (binding to TG oligonucleotide). The experiment in a line: HIV Nucleocapsid (AID 346).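 Note: potency is for inhibitors that block NC binding and lower polarization.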 As to conditions: HIV-1 NC / fluorescein-TGTGTGTG probe, fluorescence polarization. A digest of the protocol: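 NCp7 100 nM + fluorescein TG4xF 10 nM; Hepes pH 7.5/250mM NaCl/1uM ZnCl2/0.004% PEG 20000; 1 hr RT; FP, 45 s exposure; oligo-only wells as negative control.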
Background: Polarisation of emitted light reports the rotation of a fluorescent probe.
Take `COc1ccc(NC(=O)N2CCC3(CC2)CCN(C(=O)c2cc(C(F)(F)F)cc(C(F)(F)F)c2)CC3)cc1`: the Potency is more than 20 µM.

Turning to `COc1ccc(-c2nc3cnc(Oc4cccc(Cl)c4)nc3n(C[C@H]3CCCO3)c2=O)cc1`, the Potency was more than 20 µM.

Take `CN1CCN(c2ncc3nc(-c4cccs4)c(=O)n(Cc4cccs4)c3n2)CC1`: the Potency was more than 20 µM. As for `O=C(c1csnn1)N1CCC2(CC1)CN(c1ccncc1)C2`, the Potency was more than 20 µM. Consider `O=C(Oc1ccccc1)N1CCC2(CC1)CCN(c1ccccc1)CC2`, for which the Potency is more than 20 µM. The value for `Cn1c(=O)c(-c2cccs2)nc2cncnc21` was more than 20 µM; that for `COc1ccc(CNc2nc(-c3cccc(NS(C)(=O)=O)c3)nc3ccccc23)c(OC)c1` was more than 20 µM. Consider `CN1CCN(c2ncc3nc(CCc4ccccc4)c(=O)n(C)c3n2)CC1`, for which the Potency was more than 20 µM.

On to `O=S(=O)(c1ccccc1)N1CCC2(CCCN(c3ccccc3)C2)CC1`, for which the Potency is more than 20 µM. The value for `COCC(=O)N1CCC2(CC1)CCN(C(=O)Nc1cccc(F)c1)CC2` was more than 20 µM. The figure for `Cc1ccccc1-c1cc(N(C)C)ncn1` is more than 20 µM; for `COc1ncc2nc(-c3ccccc3)c(=O)n(-c3ccccc3)c2n1` it is more than 20 µM; for `O=c1c(-c2cccc(Cl)c2)nc2cncnc2n1C1CC1` it is more than 20 µM. The value for `COc1cccc(Nc2ncc3nc(C)c(=O)n(Cc4cccs4)c3n2)c1` was more than 4 µM; that for `O=c1c(-c2ccc(Cl)cc2)nc2cnc(N3CCOCC3)nc2n1C1CC1` was more than 20 µM. `COc1ccccc1CNc1ncncc1-c1ccc2c(c1)OCO2`: the Potency was more than 20 µM. With `Cn1c(=O)c(CCc2ccccc2)nc2cnc(OCc3ccccc3)nc21`, the Potency was more than 20 µM. For the compound `COCC(=O)N1CCC2(CCCN(c3ccccc3)C2)CC1`, the Potency is more than 20 µM. With `COCCn1c(=O)c(-c2ccc(F)cc2)nc2cnc(N3CCOCC3)nc21`, the Potency was more than 20 µM. As for `CC(=O)NCCNc1ncnc2ccc(-c3ccccc3Cl)cc12`, the Potency was more than 20 µM.

With `COc1cccc(Nc2ncc3nc(C)c(=O)n(CCc4ccccc4)c3n2)c1`, the Potency was more than 20 µM. On to `COCCNc1cc(-c2ccccc2CN(C)C)ncn1`, for which the Potency was more than 20 µM. On to `COCC(=O)N1CCC2(CCN(Cc3cc(C(F)(F)F)cc(C(F)(F)F)c3)CC2)CC1`, for which the Potency was more than 20 µM.

`COc1ccc(Oc2ncc3nc(-c4cccs4)c(=O)n(C)c3n2)cc1`: the Potency was more than 20 µM. The value for `CC(=O)N1CCC[C@@]2(CCN(Cc3nccs3)C2)C1` was more than 20 µM. Consider `COc1ccc(Oc2ncc3ncc(=O)n(CCC#N)c3n2)cc1`, for which the Potency is more than 20 µM. Consider `COc1ccc(Oc2ncc3ncc(=O)n(-c4ccc(OC)cc4)c3n2)cc1`, for which the Potency was more than 20 µM.

In the case of `COc1ncc2ncc(=O)n(Cc3ccc(F)cc3)c2n1`, the Potency is more than 20 µM.

Consider `COc1ccccc1CNc1nc(-c2cccnc2)nc2ccccc12`, for which the Potency was more than 20 µM. Consider `CC(=O)N1CCC2(CC1)CCN(c1ncccn1)CC2`, for which the Potency was more than 20 µM. For the compound `COCCn1c(=O)c(CCc2ccccc2)nc2cnc(OC)nc21`, the Potency is more than 20 µM. On to `O=c1c(-c2ccc(F)cc2)nc2cnc(Nc3ccccc3)nc2n1C[C@H]1CCCO1`, for which the Potency was more than 20 µM. Turning to `COC(=O)N1CCC2(CC1)CCN(c1ccccc1)CC2`, the Potency is more than 20 µM.

For `O=C(c1cnccn1)N1CCC2(CCCN(C(c3ccccc3)c3ccccc3)C2)CC1`, the Potency is more than 20 µM.

For `O=c1c(CCc2ccccc2)nc2cnc(N3CCOCC3)nc2n1C[C@H]1CCCO1`, the Potency was more than 20 µM.

As to `CN1CCN(c2ncnc3ccc(-c4ccc(C(=O)N(C)C)cc4)cc23)CC1`, the Potency is more than 20 µM. The value for `c1nc(N2CCNCC2)c2cc(-c3ccoc3)ccc2n1` was more than 20 µM; that for `COc1ccc(CNc2cc(-c3ccccc3C)ncn2)c(OC)c1` was more than 20 µM. In the case of `Cc1noc(C)c1-c1nc(N(C)Cc2ccco2)c2ccccc2n1`, the Potency is more than 20 µM. The value for `O=C(Oc1ccccc1)N1CCC[C@@]2(CCN(c3ccccn3)C2)C1` was more than 20 µM.
